# Reference: ChEMBL document CHEMBL4513216, “Probing the Open Global Health Chemical Diversity Library for Multistage-Active Starting Points for Next-Generation Antimalarials” (ACS Infect Dis, 2020)
# Out of some 65,000 compounds screened, about 2,100 (3.2%) showed an effect of 50% or more. The median lay at about -52%. Only a selection was taken, and strong results are over-represented in it overall.
# Test system: Plasmodium falciparum
# Experiment: Screen against P. falciparum Asexual Blood Stage (ABS), at 5uM
# Type: functional, Dd2
# Settings: tested at 5 uM
row,SMILES,INHIBITION
1,O=C(NCC1CCN(CCc2ccccc2)C1)c1cc(Cl)c[nH]1 (configuration not stated),65.1%
2,c1ccc(CC2CCN(Cc3ccnc(-c4cccnc4)n3)CC2)cc1,-20%
3,Cc1ccc(C)n1-c1c(C(=O)NCC(C)N(C)C)cnn1C (configuration not stated),-93.5%
4,Cc1nc(-c2ccc(Cl)cc2)n(CC(=O)NC(C)C)c(=O)c1CCO,-186%
5,CN(c1ccc(Cl)c(C(=O)NCCCN2CCOCC2)c1)S(C)(=O)=O,-93.1%
6,c1cncc(-c2ccc3c(c2)CCC32CCN(Cc3nccs3)CC2)c1,49.1%
7,CC(C)c1nnsc1CNC(=O)C1CCCN(C(=O)N(C)C)C1 (configuration not stated),-18.2%
8,CNC(=O)c1cccc(CNC(C)c2cc(Cl)ccc2OC)c1 (configuration not stated),-5.94%
9,CC1(C)CN=C(N2CCN(CCCN3CCOCC3)CC2)S1,-67.2%
10,CN(C)C[C@H]1OC[C@@H]2CCN(S(=O)(=O)c3ccccc3)C[C@@H]21,-3.11%
11,Cc1ccc(CCNc2nc(-c3ccncc3)nc3c2CCNCC3)o1,-88.2%
12,O=c1[nH][nH]cc1-c1ccnc(NCCN2CCCCC2)n1,-153%
13,CN(C)c1cc2c(nn1)CCN(C(=O)c1ccc(-n3cccn3)nc1)C2,-129%
14,Cc1cccc(CN2CCCCC2c2n[nH]cc2-c2cc(C)no2)c1 (configuration not stated),52%
15,CN1CC(=O)N(c2cccc(F)c2)CC12CCN(Cc1nccs1)C2 (configuration not stated),-71.1%
16,Cc1[nH]/c(=N\C(=O)c2csc(NC3CCCC3)n2)sc1C,50%
17,CN(Cc1ccco1)C1CCC12CCN(C(=O)c1ccco1)CC2 (configuration not stated),-9.15%
18,CC1(C)[C@@H]2CC=C(CN3CCCn4nc(C(=O)NCCO)cc4C3)[C@H]1C2,-43.4%
19,c1ccc(COc2ccccc2CNC2CCc3ncnn3C2)cc1 (configuration not stated),69.4%
20,CC(=O)Nc1nc2c(s1)C(C)(C)Nc1ccccc1S2,-58.4%
21,CCC[C@H]1CN(S(=O)(=O)c2ccc(-c3c(C)noc3C)s2)C[C@@H]1N,72.8%
22,Cc1cc(O)ncc1NS(=O)(=O)c1cccc(F)c1F,-123%
23,O=C(Cc1ccsc1)N1C[C@H]2CCC[C@@]2(COCc2ccccn2)C1,-116%

row,SMILES,INHIBITION
1,COc1nccc(N2CC[C@@H](N3CCCCCC3)[C@H](O)C2)c1C#N,52.3%
2,CN1CCN(C(=O)[C@H]2C[C@@H]3CCN(c4ncc(F)cn4)C[C@@H]3O2)CC1,-116%
3,O=C(Cc1ccc2c(c1)CCO2)N1CCCC1c1noc(C2CC2)n1 (configuration not stated),-67.5%
4,O=C(c1ccncc1)N1CC2(CCNCC2)c2cc(Cl)ccc21,60%
5,N#Cc1cccnc1OC1CCN(S(=O)(=O)c2ccc(Br)cc2)CC1,-92.6%
6,Cc1nc(C)n(CC2CCCN2Cc2cn3ccsc3n2)n1 (configuration not stated),-20.5%
7,Cc1nc(COC[C@@]23CCC[C@@H]2CN(Cc2cnn(C)c2)C3)cs1,-28.9%
8,c1cnc(N2CC3(CCN(CC4CCOC4)CC3)c3ccccc32)nc1 (configuration not stated),-5.4%
9,Cc1cccc(CN2CCC3(CC2)NC(=O)CC3c2ccccc2)n1 (configuration not stated),-3.5%
10,CCN(CCS(=O)(=O)c1ccc(Cl)cc1)Cc1ccc(OC)c(OC)c1,-18.6%
11,COc1ccccc1C(C)N(C)Cc1nc2c(cnn2C)c(=O)[nH]1 (configuration not stated),-62.4%
12,CN(C)CC(C)(C)CN1CCC(c2ccnc(-c3cccc(O)c3)c2)C1 (configuration not stated),69.5%
13,c1nc(NCc2cc3n(n2)CCN(C2CCCCC2)C3)c2nc[nH]c2n1,-10.3%
14,Cc1nc(-n2nc(-c3cccs3)cc2N)[nH]c(=O)c1C,-26.1%
15,CCN(Cc1cccc(Cl)c1)Cc1ncc(C(C)(C)C)o1,-14.1%
16,C=C(C)COc1cccc(C(=O)NC(C)c2nnn[nH]2)c1 (configuration not stated),-109%
17,Cc1ncsc1CN1C[C@H](C(=O)NC2CCCC2)[C@@H]2CCO[C@@H]2C1,1.73%
18,O=S1(=O)NC(c2ccnc(N3CCOCC3)n2)=Nc2ccccc21,-15.8%
19,Cc1[nH]c2ccccc2c1-c1ccnc(N[C@@H](C)CO)n1,-21.2%
20,COc1ccc(OCCc2sc(C3(O)CCCNCC3)nc2C)cc1 (configuration not stated),5.84%
21,CCc1cc(N2CCS(=O)(=O)CC2)n2nc(C)c(C)c2n1,-16.5%
22,COCCN1CCCCC12CC(=O)N(c1ccccc1OC)C2 (configuration not stated),-78.3%
23,CN1CCN(C[C@@H]2CN(C3Cc4ccccc4C3)C[C@@H]2CO)CC1,51.4%

row,SMILES,INHIBITION
1,CC(C)COCC1CN(Cc2ccc3c(c2)OCO3)Cc2ncn(C)c21 (configuration not stated),38.7%
2,Cc1ccc(Nc2nccc(C3CCCN(CC(=O)N(C)C)C3)n2)nc1 (configuration not stated),-3.51%
3,CN(C)CC1CSCCCN1S(=O)(=O)Cc1cccc(F)c1 (configuration not stated),58.6%
4,OC(CNCCn1cccn1)c1cccc(Br)c1 (configuration not stated),64.3%
5,COc1ccc(CN2CCCC(Nc3cccc(F)c3)C2)cc1O (configuration not stated),63.3%
6,Cc1ncnc2c1CCN(S(=O)(=O)C1CC1)CC2,-47.1%
7,CCN(CC)CCn1cnc(-c2ccccc2)c1-c1cnn(CC)c1,20.8%
8,Cc1ccc2c(c1)CN(C(=O)c1cccnc1)C(CN(C)C)CO2 (configuration not stated),29.2%
9,CCC(NC(=O)c1ccco1)c1ccccc1OCC(=O)N1CCCC1 (configuration not stated),-51.4%
10,O=C(NC1CC1)[C@H]1C[C@H]2OCC[C@H]2N(CC2CC2)C1,-28.3%
11,CCc1ccc(S(=O)(=O)NCC2CCN(c3cnccn3)CC2)s1,-103%
12,CC(C)NC(=O)C1(CC2CC(c3ccc(F)cc3)=NO2)CCNCC1 (configuration not stated),-90.4%
13,CN1CCC(Cc2cncc(-c3ccccc3C(=O)O)n2)C1 (configuration not stated),-92%
14,Cc1c(C)n(CC(O)CN2CCOCC2)c2c(Cl)cccc12 (configuration not stated),-15.7%
15,CCN1CCN2CCCN(S(=O)(=O)c3cccc(F)c3)C2C1=O (configuration not stated),24.6%
16,CN(C)c1ccc(CN(CCCn2ccnc2)Cc2c[nH]cn2)cc1,79.8%
17,CC(C)COCCC(=O)NCc1cn2cc(Br)ccc2n1,-27.3%
18,CS(=O)(=O)N1CCC2(CC1)CN(CC1CCOC1)c1ccccc12 (configuration not stated),-50.1%
19,Cc1ncsc1C(=O)N1CCC(O)(Cn2c(C)cc3ccncc32)CC1,-64.6%
20,CCc1nc(C2CCCN2CCCSC)no1 (configuration not stated),42.3%
21,CCCC1CCCN(C(=O)Nc2ccc(F)c(C(N)=O)c2)CC1 (configuration not stated),-46%
